Screens: PubChem BioAssay, National Center for Advancing Translational Sciences (NCATS)
Cycloheximide cs: Cycloheximide Counterscreen for Small Molecule Inhibitors of Shiga Toxin | max response, % | 12% of 300,000 active | cell reporter, cycloheximide protein synthesis inhibition counterscreen | AID 2314, 2010; in the data active = max response mostly above about 13%, no sharp cut-off; inactive = mostly below about 14%; note: read at 38.3 µM for the half of the compounds with a filed dose; 0% is about no effect
Pf growth 96h: Primary qHTS for delayed death inhibitors of the malarial parasite plastid, 96 hour incubation; 6.9% of 320,000 active; Potency, µM (series often up to 28.7 µM), for the others: at the top dose activity change, negative = inhibition, usual class: inhibitors; P. falciparum luciferase reporter growth, 96 h; note: potency is the fitted concentration of half-maximal effect; % is set by controls: 0 for no effect and ±100 for the full control effect
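Two-generation exposure (96 h) targets delayed-death phenotype. Reporter parasites carrying integrated firefly luciferase, in red cells at 2% hematocrit and 0.05% parasitemia final, kept at 37 C, 5% CO2; luminescence loss indicates inhibition.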
Pf growth 48h: Primary qHTS for delayed death inhibitors of the malarial parasite plastid, 48 hour incubation; P. falciparum luciferase growth in erythrocytes, 48 h; Potency, µM (highest dose often 28.7 µM), inactives show at the top dose activity change, negative = inhibition, hits mostly inhibitors; 5.9% of 310,000 active; AID 504832, 2011; note: potency is the fitted concentration of half-maximal effect; % is set by controls: 0 for no effect and ±100 for the full control effect
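First compound was added to culture medium, then infected red cells at 0.1% parasitemia and 2% hematocrit (final). After incubation at 37 C under 5% CO2, luciferase detection reagent was dispensed and light output recorded.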
Shiga toxin inh: A qHTS for Small Molecule Inhibitors of Shiga Toxin. AID 2315, 2010. inhibition, % at 38.7 µM. Vero cells, Shiga toxin protein synthesis inhibition reporter. 9.2% of 290,000 active; in the data active = inhibition mostly above about 28%, no sharp cut-off; inactive = mostly below about 43%; note: 0% is about no effect
HCMV inh: qHTS Assay for inhibitors of the human cytomegalovirus (HCMV); 4.5% of 410,000 active; activity change, negative = inhibition, % at 57.5 µM; HFF cells, HCMV-luciferase reporter, 72 h; stronger effect = lower value; AID 1259415, 2018; in the data active = activity change below about -60%; inconclusive = no clear call, values can overlap the other calls; inactive = above about -39%; note: % is set by controls: 0 for no effect and ±100 for the full control effect
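Screen run at 2 compound doses on HFFs infected with reporter HCMV, MOI 1 PFU/cell. Luciferase activity from cell lysates at 72 h post infection gave inhibition relative to buffer-only and Salinomycin wells.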
An asterisk follows results filed as active. Rows were chosen to be rich in hits. Some 20% of all compounds tested hit in one or more screens of this group. Unless noted, calls come from the whole dose curve; as a rule, active = well fitted inhibition curve with a large enough effect; inconclusive = small, poorly fitted or top-dose-only effect, or another doubt; inactive = no such curve, though single readings can be large or run the other way.

What do the screens show for `COCCNC(=O)/C(=C/c1ccccc1Cl)c1ccccc1`?
Cycloheximide cs: -2; Pf growth 96h: 75%; Pf growth 48h: -3%; Shiga toxin inh: -3; HCMV inh: -77*

How did O=C(C[n+]1ccccc1)Nc1ccc(Oc2ccccc2)cc1 do in these assays?
Cycloheximide cs: -1; Pf growth 96h: 0%; Pf growth 48h: 6.6µM*; Shiga toxin inh: -7; HCMV inh: -23

What do the screens show for `CCOc1cc(N2CCOCC2)c(OCC)cc1NC(=O)c1ccc(OC(C)C)cc1`?
Cycloheximide cs: -1; Pf growth 96h: inconclusive; Pf growth 48h: -21%; Shiga toxin inh: 17; HCMV inh: 35

What do the screens show for `O=C(CSc1nc2ccccc2s1)N1CCOCC1`?
Cycloheximide cs: 29*; Pf growth 96h: inconclusive; Pf growth 48h: 44%; Shiga toxin inh: active; HCMV inh: 22

How did COc1cc2nc(Nc3cccc(C)c3)nc(N)c2cc1OC do in these assays?
HCMV inh: -27

What do the screens show for `CCCc1nc(C(C)(C)O)c(C(=O)O)n1Cc1ccc(-c2ccccc2-c2nn[nH]n2)cc1`?
Cycloheximide cs: -1; Shiga toxin inh: -9

Results for O=C(c1scc2c1CCCC2)N1CCOCC1 ?
Cycloheximide cs: -3; Pf growth 96h: -10%; Pf growth 48h: -12%; Shiga toxin inh: 3; HCMV inh: -10

How did CCn1c(C)[n+](Cc2ccccc2)c2ccc(C(=O)OC)cc21 do in these assays?
Cycloheximide cs: -3; Pf growth 96h: 4%; Pf growth 48h: inconclusive; Shiga toxin inh: 20; HCMV inh: -15

How did COc1cc(OC)c2c(-c3cccc(-c4sccc4C(C)=O)c3)cc(=O)oc2c1 do in these assays?
Cycloheximide cs: -5; Shiga toxin inh: inactive; HCMV inh: -79*

Results for CCOC(=O)CSc1nc(C)cc(C)n1 ?
Cycloheximide cs: 1; Pf growth 96h: -8%; Shiga toxin inh: -5; HCMV inh: 21

Results for Cc1ccc([C@H]2C[C@@H](n3cc(-c4ccc(F)cc4)nn3)[C@H](O)CN2C(=O)c2cccs2)cc1 ?
HCMV inh: -10

How did Cc1ccc(C(=O)N/N=C\c2cccnc2)s1 do in these assays?
Cycloheximide cs: 30*; Pf growth 96h: -21%; Pf growth 48h: 32%; Shiga toxin inh: 55*; HCMV inh: 26

Results for O=Cc1c(-c2ccc(F)cc2)nc2ccccn12 ?
Cycloheximide cs: 26; Pf growth 96h: -21%; Pf growth 48h: 79%; Shiga toxin inh: 32; HCMV inh: 13

How did CSc1ccc(CCNC(=O)Cn2ccc3cc(S(=O)(=O)N4CCCCCC4)ccc32)cc1 do in these assays?
HCMV inh: -24

Results for O=C(c1cc(-c2ccccn2)nc2c(Cl)cccc12)N1CCN(S(=O)(=O)c2ccccc2)CC1 ?
Cycloheximide cs: 6; Pf growth 96h: -16%; Pf growth 48h: 10µM*; Shiga toxin inh: -7; HCMV inh: 118

How did Cc1occc1C(=O)NNC(=O)COc1ccc(Br)cc1Br do in these assays?
Cycloheximide cs: 14; Pf growth 96h: 34%; Pf growth 48h: 11%; Shiga toxin inh: 50*; HCMV inh: 4

Results for CN1CCc2c(sc3c2C(=O)NC(c2ccc(OC(=O)c4ccc(Cl)cc4)cc2)N3)C1 (centres undefined) ?
HCMV inh: 11

Results for CCc1ccccc1NC(=S)N1CCN(c2cccc(OC)c2)CC1 ?
Cycloheximide cs: 1; Pf growth 96h: -3%; Pf growth 48h: 38%; HCMV inh: -17

What do the screens show for `CCOC(=O)CCCCC(=O)c1[nH]c(=O)[nH]c1Cn1ccnc1`?
Cycloheximide cs: 7; Pf growth 48h: 0.47µM*; Shiga toxin inh: 13; HCMV inh: 32

What do the screens show for `Cc1ccc(C)c(NC(=O)CSc2nc3ccc(N4C(=O)c5ccccc5C4=O)cc3s2)c1`?
Cycloheximide cs: -3; Pf growth 96h: 4.1µM*; Pf growth 48h: 41%; Shiga toxin inh: -6; HCMV inh: -12

Results for CCOCc1nnc(NC(=O)C2c3ccccc3Oc3ccccc32)s1 ?
Cycloheximide cs: -2; Pf growth 96h: 44%; Pf growth 48h: 2%; Shiga toxin inh: -6; HCMV inh: -25

How did FC(F)(F)C(F)(F)c1nnc2ccc(-n3ccnc3)nn12 do in these assays?
Cycloheximide cs: 12; Pf growth 96h: inconclusive; Pf growth 48h: -18%; Shiga toxin inh: -18; HCMV inh: -17

What do the screens show for `O=C(c1ccccc1)c1cc(F)c(N2CCOCC2)cc1Cl`?
Cycloheximide cs: 15; Pf growth 96h: 9.3µM*; Pf growth 48h: 9%; Shiga toxin inh: 23; HCMV inh: 21

Results for CC(=O)Nc1ccc(NC(=O)CCn2nnc3ccccc32)cc1 ?
Cycloheximide cs: 10; Pf growth 96h: -3%; Pf growth 48h: 9.3µM*; Shiga toxin inh: 16; HCMV inh: 15

How did O=C(CCn1c(=S)oc2ccccc21)N1CCCCC1 do in these assays?
Cycloheximide cs: 26*; Pf growth 96h: inconclusive; Pf growth 48h: inconclusive; Shiga toxin inh: 24; HCMV inh: -28

How did Cc1ccc(CNC(=O)CN(C)S(=O)(=O)c2ccc3c(c2)n(C)c(=O)c(=O)n3C)cc1 do in these assays?
Cycloheximide cs: 2; Pf growth 96h: inconclusive; Pf growth 48h: -18%; Shiga toxin inh: -5

How did CN(C)c1ccc(C(=O)OCC(=O)c2cccs2)cc1 do in these assays?
Cycloheximide cs: 45*; Pf growth 96h: 9.3µM*; Pf growth 48h: 362%; Shiga toxin inh: 71*; HCMV inh: 42

Results for COc1ccc(C2=NN(C(=O)c3ccncc3)C(c3ccccc3O)C2)cc1 (centres undefined) ?
Cycloheximide cs: 10; Pf growth 96h: inconclusive; Pf growth 48h: inconclusive; Shiga toxin inh: 14; HCMV inh: -39

Results for COC(=O)Cc1csc(NCc2ccccc2)n1 ?
Cycloheximide cs: -3; Pf growth 96h: 1%; Pf growth 48h: 4%; Shiga toxin inh: 1; HCMV inh: -11

What do the screens show for `CCN(CC)CCn1c2ccccc2c2cnc(N=CN(C)C)c(C#N)c21`?
Cycloheximide cs: -6; Pf growth 96h: inconclusive; Pf growth 48h: inconclusive; Shiga toxin inh: -7; HCMV inh: -94*

How did COC(=O)c1c[nH]n2c(=O)c(Cl)c(C)nc12 do in these assays?
Cycloheximide cs: 3; Pf growth 96h: -30%; Pf growth 48h: 14%; Shiga toxin inh: 23; HCMV inh: 127
